{"source": "PubChem BioAssay (NCATS)", "note": "Inconclusive results are not listed. Active and inactive are the calls of the source. The call rests on the fitted dose curve; in most records, active means well fitted cell-killing curve with a large enough effect; inconclusive means small, poorly fitted or top-dose-only effect, or effect the other way; inactive means no such curve, though single readings can be large or run the other way. Potency means the concentration at half of the fitted maximal effect.", "data": [{"experiment": "Quantitative High-Throughput drug screen in 47 multiple myeloma cell lines against the NCATS MIPE library collection: KMS20_JCRB cell viability assay (AID 1918973); further: nearly all actives have a fitted effect of over 45% in size", "details": "CellTiter-Glo ATP, 48 h; series mostly up to 45.8 µM", "from_the_text": "PI: Beverly A. Mock Ph.D.\nLaboratory of Cancer Biology and Genetics,\nCenter for Cancer Research, National Cancer Institute,\nNational Institute of Health, Bethesda, Maryland\nDrug resistance and disease progression are common in multiple myeloma (MM) patients, underscoring the need for new therapeutic combinations. […] We hypothesized that effective combinations would reduce MYC expression and enhance p16 activity. […] These preclinical data identify potentially useful drug combinations for evaluation in drug-resistant MM and reveal potential mechanisms of combined drug sensitivity.\nDescribed herein is the primary MIPE qHTS used to cherrypick compounds. Validated compounds were then further tested for potential synergistic activiy.\n[1] Peat TJ, Gaikwad SM, Dubois W, Gyabaah-Kessie N, Zhang S, Gorjifard S, Phyo Z, Andres M, Hughitt VK, Simpson RM, Miller MA, Girvin AT, Taylor A, Williams D, D'Antonio N, Zhang Y, Rajagopalan A, Flietner E, Wilson K, Zhang X, Shinn P, Klumpp-Thomas C, McKnight C, Itkin Z, Chen L, Kazandijian D, Zhang J, Michalowski AM, Simmons JK, Keats J, Thomas CJ, Mock BA. Drug combinations identified by high-throughput screening promote cell cycle transition and upregulate Smad pathways in myeloma. Cancer Lett. 2023 Aug 1;568:216284. doi: 10.1016/j.canlet.2023.216284. Epub 2023 Jun 24. PMID: 37356470; PMCID: PMC10408729.\nSEQUENCE No. (e.g., 1, 2, 3, etc.); […] (e.g., Cells, Incubation, Reagent, etc.); VALUE and DESCRIPTION.\n1; Cells; 5 uL; white, solid bottom 1536-well Greiner assay plate.\n2; Compounds; 23 nL; Kalypsis pin tool (Wako USA) equipped with a 1536-well pin head to transfer to the assay plates.\n3; Incubation; 48 hours; 37C incubation.\n4; Reagent;5uL; CellTiter Glo (Promega).\n5; Detector; 425V; Luminescence; Viewlux PerkinElmer.\nNOTES (numbers refer to Sequence numbers above)\n1. The cell-based screening methods employed in this study were like those previously published. Briefly, the corresponding myeloma cell lines were screened in 1,536-well plates with 500 cells, 5-uL per well for inhibition of cell viability (assessed by measuring ATP levels with CellTiterGlo).\n2. NCATS MIPE 4.0 library of approved and investigational drugs were added using the Kalypsis pin tool. Wells treated with DMSO only for 100% viability and media only wells for 0% viability were used as controls.\n3. The assay plates were covered and incubated for 48 hours in a 37C, 5% CO2 incubator with controlled humidity.\n4. After 48 hours, CellTilter-GloTM luminescent substrate mix (Promega) reagent was added to the assay plate and plates we incubated for 5 min at room temperature.\n5. Signal was measured as median relative luminescence units on a ViewLux (PerkinElmer) multiplate reader.\n[1] Heske CM, Davis MI, Baumgart JT, Wilson K, Gormally MV, Chen L, Zhang X, Ceribelli M, Duveau DY, Guha R, Ferrer M, Arnaldez FI, Ji J, Tran HL, Zhang Y, Mendoza A, Helman LJ, Thomas CJ. Matrix Screen Identifies Synergistic Combination of PARP Inhibitors and Nicotinamide Phosphoribosyltransferase (NAMPT) Inhibitors in Ewing Sarcoma. Clin Cancer Res. 2017 Dec 1;23(23):7301-7311. doi: 10.1158/1078-0432.CCR-17-1121. Epub 2017 Sep 12. PMID: 28899971; PMCID: PMC6636827.", "values": [{"compound": "O=C(Nc1ccc(OC(F)(F)F)cc1)c1sccc1NCc1ccnc2ccccc12", "Potency": "3.72 µM (active)"}, {"compound": "Cc1ccc2c(=O)c3cccc(CC(=O)O)c3oc2c1C", "Potency": "33.2 µM (active)"}, {"compound": "CN(C)CCOc1ccc(-c2nc(-c3ccc4c(c3)CCC4=NO)c(-c3ccncc3)[nH]2)cc1", "Potency": "6.62 µM (active)"}, {"compound": "c1cc(OCCN2CCCCC2)cc(-c2n[nH]c3ccc(-c4ncn[nH]4)cc23)c1", "Potency": "18.7 µM (active)"}, {"compound": "Cc1ccc2c(c1)C(=O)[C@]1(O)CCN(c3ccccc3)C1=N2", "Potency": "2.96 µM (active)"}, {"compound": "Cc1cnc(Nc2cccc(CN3CCOCC3)c2)nc1Nc1cccc(S(=O)(=O)NC(C)(C)C)c1", "Potency": "2.96 µM (active)"}, {"compound": "CC[C@H](C)n1cc(C)c2c(C(=O)NCc3c(C)cc(C)[nH]c3=O)cc(-c3ccc(N4CCNCC4)nc3)cc21", "Potency": "18.7 µM (active)"}, {"compound": "CO[C@@H]1C(N(C)C(=O)c2ccccc2)C[C@H]2O[C@]1(C)n1c3ccccc3c3c4c(c5c6ccccc6n2c5c31)C(=O)NC4=O", "note": "(stereo not given in full)", "Potency": "3.72 µM (active)"}, {"compound": "CC(C)Oc1cc(Nc2nc(N[C@@H](C)c3ccc(F)cn3)ncc2Cl)[nH]n1", "Potency": "4.69 µM (active)"}, {"compound": "O=S(=O)(NCCNCC=Cc1ccc(Br)cc1)c1cccc2cnccc12", "Potency": "11.8 µM (active)"}, {"compound": "Cn1cnc(-c2cc3nccc(Oc4ccc(NC(=S)NC(=O)Cc5ccccc5)cc4F)c3s2)c1", "Potency": "13.2 µM (active)"}, {"compound": "COc1c(C)c2c(c(O)c1CC=C(C)CCC(=O)OCCN1CCOCC1)C(=O)OC2", "Potency": "inactive"}, {"compound": "CC[C@H](NC(=O)[C@H](C)NC)C(=O)N1C[C@@H](O)C[C@H]1Cc1c(-c2[nH]c3cc(F)ccc3c2C[C@H]2C[C@H](O)CN2C(=O)[C@H](CC)NC(=O)[C@H](C)NC)[nH]c2cc(F)ccc12", "Potency": "4.69 µM (active)"}, {"compound": "O=C(c1ccc(F)c(F)c1Nc1ccc(I)cc1F)N1CC(O)([C@H]2CCCCN2)C1", "Potency": "0.372 µM (active)"}, {"compound": "Nc1[nH]nc2nnc(-c3c(-c4ccccc4)nn4ccccc34)cc12", "Potency": "2.09 µM (active)"}, {"compound": "CCOC(=O)N1c2ccc(C(F)(F)F)cc2[C@@H](N(Cc2cc(C(F)(F)F)cc(C(F)(F)F)c2)C(=O)OC)C[C@H]1CC", "Potency": "inactive"}, {"compound": "Cc1cc(C(C)Nc2ccccc2)c2nc(N3CCOCC3)cc(=O)n2c1", "note": "(stereo not given)", "Potency": "10.5 µM (active)"}, {"compound": "CC1=C(C(=O)Nc2cc3cn[nH]c3cc2F)C(c2ccc(C(F)(F)F)cc2)CC(=O)N1", "note": "(stereo not given)", "Potency": "inactive"}, {"compound": "CC1(C)OC2CC3C4CC(F)C5=CC(=O)C=CC5(C)C4C(O)CC3(C)[C@]2(C(=O)CO)O1", "note": "(stereo not given in full)", "Potency": "inactive"}, {"compound": "Cc1nc(NC(=O)N2CCC[C@@H]2C(N)=O)sc1-c1csc(C(C)(C)C)n1", "Potency": "2.64 µM (active)"}, {"compound": "O=C(O)C1=CO[C@@H](O[C@@H]2O[C@H](CO)[C@H](O)[C@H](O)[C@H]2O)[C@@H]2C(CO)=CC[C@H]12", "Potency": "inactive"}, {"compound": "COc1ccc2ccc(=O)oc2c1CC=C(C)C", "Potency": "inactive"}, {"compound": "CC(C)CN(C[C@@H](O)[C@H](Cc1ccccc1)NC(=O)O[C@H]1CO[C@H]2OCC[C@H]21)S(=O)(=O)c1ccc(N)cc1", "Potency": "2.96 µM (active)"}, {"compound": "Cc1cccc(-c2[nH]c(C(C)(C)C)nc2-c2ccc3c(c2)OCO3)n1", "Potency": "2.35 µM (active)"}, {"compound": "CC(C)[C@H](O)C(=O)N[C@@H](C)C(=O)N[C@@H]1C(=O)N(C)CCc2ccccc21", "Potency": "inactive"}, {"compound": "NC(=O)c1noc([C@H](CCCC2CCCCC2)CC(=O)NO)n1", "Potency": "18.7 µM (active)"}, {"compound": "CC=C1C2C=C(C)CC1(N)c1ccc(=O)[nH]c1C2", "note": "(stereo not given)", "Potency": "inactive"}, {"compound": "CC1(C)CC(=O)c2c(C(F)(F)F)nn(-c3ccc(C(N)=O)c(NC4CCC(O)CC4)c3)c2C1", "note": "(stereo not given)", "Potency": "0.0935 µM (active)"}, {"compound": "CC(C)N(CCCNC(=O)Nc1ccc(C(C)(C)C)cc1)C[C@H]1O[C@@H](n2cc(Br)c3c(N)ncnc32)[C@H](O)[C@H]1O", "Potency": "5.26 µM (active)"}, {"compound": "CN(C)S(=O)(=O)c1ccc2c(c1)C(=Cc1cc3c([nH]1)CCCC3)C(=O)N2", "Potency": "10.5 µM (active)"}, {"compound": "Cc1cccc(Nc2nc(N[C@@H]3CCCC[C@H]3N)ncc2C(N)=O)c1", "Potency": "4.69 µM (active)"}, {"compound": "N#Cc1c(N(CC(=O)O)CC(=O)O)sc(C(=O)O)c1CC(=O)O", "Potency": "16.6 µM (active)"}, {"compound": "C[C@@H]1O[C@@H](O[C@H]2CC[C@@]3(C)[C@H](CC[C@@H]4[C@H]3C[C@@H](O)[C@]3(C)[C@@H](C5=CC(=O)OC5)CC[C@]43O)C2)C[C@H](O)[C@@H]1O[C@H]1C[C@H](O)[C@H](O[C@H]2C[C@H](O)[C@@H](O)[C@@H](C)O2)[C@H](C)O1", "note": "(stereo in doubt)", "Potency": "0.27 µM (active)"}, {"compound": "COc1ccc2c(c1)c(C1=C(c3c[nH]c4ccccc34)C(=O)NC1=O)cn2CCCN(C)C", "Potency": "14.8 µM (active)"}, {"compound": "O=C1CN2Cc3c(ccc(Cl)c3Cl)N=C2N1", "Potency": "inactive"}, {"compound": "C[C@H](CCC(=O)O)[C@H]1CC[C@H]2[C@H]3[C@@H](CC[C@]12C)[C@@]1(C)CC[C@@H](O)C[C@H]1C[C@@H]3O", "Potency": "inactive"}, {"compound": "Clc1ccc(C2(c3ccc(-c4cn[nH]c4)cc3)CCNCC2)cc1", "Potency": "5.26 µM (active)"}, {"compound": "COc1cc2ncn(-c3cc(OCc4ccccc4S(C)(=O)=O)c(C#N)s3)c2cc1OC", "Potency": "inactive"}, {"compound": "O=C(Nc1cccc2c(=O)cc(-c3nn[nH]n3)oc12)c1ccc(OCCCCc2ccccc2)cc1", "Potency": "14.8 µM (active)"}, {"compound": "Cn1c(=O)c(Oc2ccc(F)cc2F)cc2cnc(NC3CCOCC3)nc21", "Potency": "inactive"}]}]}
